TIM10 inh – growth inhibitors of isogenic TIM10 control yeast, primary screen, counter-screen for tim10-1 yeast inhibitor project, luminescence, uHTS; S. cerevisiae TIM10 strain growth, BacTiter-Glo luminescence, 24 h; inhibition, % at 10 µM; hit rate 1.4% among 330,000; AID 463195, 2010;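 active = inhibition of 40% or more at the single tested concentration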;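 also: wild-type TIM10 isogenic control strain grown at permissive 25 °C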
tim10-1 inh – growth inhibitors of tim10-1 mutant yeast, primary screen, luminescence, uHTS | S. cerevisiae tim10-1 ts strain growth, BacTiter-Glo, 24 h | inhibition, % at 20 µM | hit rate 2.2% among 330,000 | AID 463190, 2010;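 active = inhibition of at least 40%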;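 also: mutant grown at 25 °C; 0% = DMSO wells with yeast and 100% = wells holding no yeast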
V-ATPase pH – regulators of yeast V-ATPase proton pumping, primary screen, pHLuorin cytosolic pH fluorescence | S. cerevisiae | response, % at 10 µM | hit rate 0.37% among 350,000 | AID 504577, 2011; in the data active = response mostly above about 7.3%, no sharp cut-off; inactive = mostly below about 5.4%; also: actives read high
NALP3 yeast inh – NALP3 inflammasome inhibitors in reconstituted yeast, primary screen, luminescence, uHTS. Yeast reconstituted NLRP3/ASC/caspase-1, beta-gal luminescence, 24 h. inhibition, % at 10 µM. hit rate 0.39% among 330,000;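 active = inhibition of 50% or more; inactive = inhibition below 50%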;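 also: plate controls were induced DMSO wells for no effect and uninduced yeast grown without galactose for full effect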
NALP1 yeast inh – NALP1 inflammasome inhibitors in reconstituted yeast, colorimetric, S. cerevisiae, triplicate retest | S. cerevisiae NALP1/ASC/caspase-1 growth, X-gal OD620, 72 h | inhibition, % at 10 µM | hit rate 0.61% among 280,000 | AID 2071, 2009; in the data active = inhibition mostly above about 24%, no sharp cut-off; inactive = mostly below about 32%
tim23-1 inh – growth inhibitors of tim23-1 mutant yeast, primary screen, luminescence, uHTS; S. cerevisiae tim23-1 growth, BacTiter-Glo luminescence, 24 h; hit rate 1.3% among 330,000; inhibition, % at 20 µM; AID 463212, 2010;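 active = growth inhibition of the mutant yeast at or above 50%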;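 also: temperature-sensitive mutant grown at 25 °C; plate controls were DMSO-treated mutant yeast for no effect and medium wells lacking yeast for full effect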
tim10-1 confirm – growth inhibitors of tim10-1 mutant yeast, confirmation, single concentration, luminescence, S. cerevisiae; shares compounds with tim10-1 inh; S. cerevisiae tim10-1 ts strain growth, BacTiter-Glo, 24 h; inhibition, % at 20 µM; hit rate 56% among 7,400;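 active = inhibition of yeast growth at or above a set limit in either of two repeat tests at 20 µM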;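 also: tim10-1 mutant grown at permissive 25 °C to find synthetic lethal compounds; 0% = DMSO yeast wells and 100% = medium wells without yeast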
The depositor's hits bear a star; x = no result given. Most compounds without a hit are left out; they make up all but 4.2% or so of the library.

SMILES | TIM10 inh | tim10-1 inh | V-ATPase pH | NALP3 yeast inh | NALP1 yeast inh | tim23-1 inh | tim10-1 confirm
Oc1ccc(/C=N/N2CCN(C3c4ccccc4-c4ccccc43)CC2)cc1 | 12.9 | 15.8 | -0.1 | 6.7 | 3.0 | 2.7 | x
COc1ccc(NC(=O)CN(C)C(=O)c2ccc(NS(=O)(=O)c3cccc([N+](=O)[O-])c3)cc2)cc1 | -9.1 | -16.9 | -2.3 | 11.3 | x | 2.0 | x
CCOC(=O)c1ccc(NC(=O)c2cc3ccccc3o2)cc1 | 18.7 | 3.5 | -0.2 | 18.7 | 9.9 | 16.9 | x
CC(C)COc1ccc(C(=O)CCN2CCCCC2)cc1 | -9.6 | 54.4* | 2.6 | 8.7 | 14.7 | 17.7 | -8.2
CCc1ccc(S(=O)(=O)NCc2cn3cccc(C)c3n2)s1 | 19.4 | 7.0 | -0.3 | -4.7 | 8.6 | 15.0 | x
O=[N+]([O-])c1ccc(N2CCN(c3ccccn3)CC2)c(Cl)c1 | -82.5 | 8.5 | 0.9 | 30.1 | 9.4 | 29.5 | x
CN(C)CCCN(C(=O)c1ccc(S(=O)(=O)N2CCc3ccccc32)cc1)c1nc2ccc(Cl)cc2s1 | 18.9 | 43.5* | 1.2 | 10.4 | 21.6 | 21.7 | 34.2*
O=S(=O)(NCc1ccc(F)cc1)c1ccc2c(c1)OCCO2 | 27.9 | 53.1* | -2.2 | 10.5 | -20.1 | 36.8 | 36.5*
CN(C)S(=O)(=O)c1cccc(NC(=S)NN=C(Cc2ccccc2)Cc2ccccc2)c1 | 21.9 | 43.6* | 0.8 | 10.2 | 12.3 | 41.0 | 22.0
O=C(C=Cc1ccccc1Cl)c1ccccc1 | x | x | 1.0 | x | x | x | x
CCOC(=O)c1ccc2nc(NC(=O)c3ccco3)sc2c1 | 39.9 | 41.4* | 2.3 | 12.2 | -1.9 | 40.9 | 26.1
S=c1[nH]nc(CSCc2ccccc2Cl)n1-c1ccccc1 | 14.9 | 45.6* | -3.4 | 14.0 | -1.6 | 23.1 | 37.2*
CCOC(=O)C1=C(N)Oc2cc(O)ccc2C1c1cccc([N+](=O)[O-])c1 (centres undefined) | 37.7 | 45.9* | 0.9 | 1.5 | 12.3 | 43.8 | 29.8
CC(OC(=O)COc1ccc(Nc2ccccc2)cc1)C(=O)N(C)c1ccccc1 (centres undefined) | 13.1 | 42.0* | -2.0 | 24.5 | x | 30.7 | 29.6*
C=CCNc1cnn(-c2ccc(C)cc2)c(=O)c1Sc1ccc(C)cc1 | 0.5 | 4.1 | 1.5 | 25.2 | -11.1 | 44.8 | x
Oc1c(-c2cc(-c3ccco3)[nH]n2)ccc2ccccc12 | 39.0 | 23.7 | -5.5 | 18.5 | -3.3 | 24.9 | x
CC1(C2CC2)NC(=O)N(CC(=O)Nc2ccc(C(F)(F)F)cc2)C1=O (centres undefined) | -10.9 | -11.6 | 3.5 | 24.8 | x | 0.1 | x
O=C(Nc1ccc(S(=O)(=O)N2CCCCC2)cc1)c1ccc(F)cc1 | 35.5 | 49.5* | 5.8 | 36.4 | 3.6 | 31.7 | 47.5*
CCN(CC)CCN(C(=O)/C=C/c1cccs1)c1nc2ccc(Cl)cc2s1 | 34.8 | 27.6 | 2.5 | 20.8 | 5.2 | 32.5 | x
O=C(O)c1ccccc1C(=O)Nc1ccc(S(=O)(=O)NC2CCCCC2)cc1 | -9.4 | -9.0 | -0.4 | 1.1 | 22.8 | -2.3 | x
Fc1ccc(Nc2ncnc3sc4c(c23)CCC4)cc1 | 21.4 | 42.6* | -4.7 | 42.4 | 36.4 | 47.1 | 27.6
COc1ccc(-n2nnnc2-c2cccc(OC)c2)cc1 | -6.6 | 44.0* | 3.4 | 14.2 | 37.4 | 1.4 | 13.1
Cc1cc(Nc2cccc(F)c2)nc(-c2ccccc2O)n1 | 36.9 | 42.6* | -1.9 | -17.8 | -3.4 | 32.5 | 43.2*
CSc1ccc(S(=O)(=O)NCc2ccccc2)cc1 | 6.8 | 45.8* | 6.7 | 22.6 | 15.2 | 41.5 | 31.4*
COc1cccc(C(=O)OCC(=O)NCCCc2ccccc2)c1 | 7.5 | 7.0 | -1.2 | 12.7 | 16.9 | 12.0 | x
Cc1c(C)[n+](=O)c(-c2ccc(F)cc2)c(C)n1[O-] | 0.3 | 11.3 | 1.6 | -1.4 | -29.7 | 7.1 | x

Screens: PubChem, several laboratories
